High-throughput results from PubChem BioAssay.
This is a sample that favours compounds with a hit; in the whole collection about 3.6% have one here.
Giardia FBPA inh: blocks Giardia fructose-bisphosphate aldolase activity; 290,000 tested, 0.71% active; purified Giardia FBPA; Potency, µM (doses to about 59.6 µM), inactives show at the top dose activity, negative = inhibition, usual class: inhibitors; A8B2U2; further: nearly all actives have a fitted effect of over 55% in size
Target sequence (A8B2U2 whole entry, looked up): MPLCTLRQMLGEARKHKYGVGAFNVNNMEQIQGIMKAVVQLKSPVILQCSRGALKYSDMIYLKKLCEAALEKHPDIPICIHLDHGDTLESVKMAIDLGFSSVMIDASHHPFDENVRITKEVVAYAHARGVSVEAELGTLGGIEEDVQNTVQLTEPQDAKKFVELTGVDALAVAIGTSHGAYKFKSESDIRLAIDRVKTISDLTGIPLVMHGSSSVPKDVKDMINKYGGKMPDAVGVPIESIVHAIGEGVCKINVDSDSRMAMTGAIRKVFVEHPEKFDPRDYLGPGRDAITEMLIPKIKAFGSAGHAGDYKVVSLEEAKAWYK
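Giardia FBPA (40 nM reagent) was preincubated 10 min at RT with compound (up to 57.5 uM final), then substrate plus GAPDH/TPI/NAD/arsenate coupling system with diaphorase/resazurin was added; resorufin fluorescence (525/598 nm) was read after 20 min.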
AmpC inh detg: inhibitors of E. coli AmpC beta-lactamase with detergent | AmpC hydrolysis of nitrocefin, absorbance 480 nm, 0.01% Triton | AID 485294 | 370,000 tested, 0.041% active | Potency, µM (top dose mostly 114 µM), for inactives: top-dose activity change, negative = inhibition, usual class: inhibitors;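 further: 0% = no-compound wells and -100% = no-enzyme wells; nearly all actives have a fitted effect of over 25% in size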
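AmpC (5.3 nM in the dispensed reagent) in 20 mM phosphate pH 7.0 with 0.01% (detergent screen) or 0.0001% Triton X-100 was preincubated with compounds for 15 min at room temperature. Nitrocefin was then added from an 800 uM solution, and hydrolysis was followed at 480 nm.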
Sm TGR block: S. mansoni TGR enzyme inhibition | Q962Y6 | AID 485364 | Potency, µM (top dose mostly 114 µM), for inactives: at the highest dose activity change, negative = inhibition, actives largely listed as inhibitors | 360,000 tested, 3% active | purified TGR, DTNB reduction, TNB absorbance 405 nm; further: nearly all actives have a fitted effect of over 60% in size
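First, TGR (20 nM dispensed) and NADPH were mixed with compound. Second, a 15 min room-temperature incubation followed. Third, further NADPH and then DTNB were added to start the reaction. Finally, TNB absorbance was monitored kinetically.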
AmpC no deterg: blocks E. coli AmpC beta-lactamase in detergent-free assay; AmpC nitrocefin hydrolysis, absorbance 480 nm, 0.0001% Triton; 330,000 tested, 0.52% active; Potency, µM (highest dose often 57.1 µM), for the others: top-dose activity change, negative = inhibition, hits mostly inhibitors; P00811;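 further: plate controls were no compound for no effect and no enzyme for full effect; nearly all actives have a fitted effect of over 20% in size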
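AmpC (5.3 nM in the dispensed reagent) in 20 mM phosphate pH 7.0 with 0.01% (detergent screen) or 0.0001% Triton X-100 was preincubated with compounds for 15 min at room temperature. Nitrocefin was then added from an 800 uM solution, and hydrolysis was followed at 480 nm.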
An asterisk follows results filed as active; u = inconclusive; x = no result shown. The call rests on the fitted dose curve; in most records, active means well fitted curve in the direction sought with a large enough effect; inconclusive means small, poorly fitted or top-dose-only effect, or another doubt; inactive means no such curve, though single readings can be large; an effect the other way counts as inactive or inconclusive. Unless noted, on the % scale 0 is the no-effect control and ±100 the full control effect; potency means the concentration at half of the fitted maximal effect.

SMILES	Giardia FBPA inh	AmpC inh detg	Sm TGR block	AmpC no deterg
CC(=O)OCCCNc1cc(Sc2ccc(C)cc2)c2nonc2c1[N+](=O)[O-]	0%	3%	8.9µM*	-19%
Cc1ccn2c(=O)cc(COc3ccc(NC(=O)c4ccccc4F)cc3)nc2c1	x	-3%	1%	x
CSc1nc(-c2ccco2)nn1C(=O)c1ccccc1	-9%	3%	16µM*	-14%
COc1ccc(-n2c(Cc3cccn3C)nnc2SCC(=O)Nc2ccccc2)cc1	-2%	-9%	u	u
CCOC(=O)c1cc2c(=O)n3ccccc3nc2n(Cc2ccco2)c1=NC(=O)c1ccc(OC)cc1OC	-14%	1%	32µM*	-13%
O=C1C(=O)N(C2CCS(=O)(=O)C2)C(c2cccc(O)c2)/C1=C(/O)c1ccc(Cl)cc1 (configuration not stated)	-14%	1%	56µM*	-14%
COC(=O)C1C(c2ccc(OC)c(OC)c2)NC(c2ccc(OC)c(OC)c2)C(C(=O)OC)S1(=O)=O (configuration not stated)	1%	7%	20µM*	61%
COc1ccc(Cl)cc1NC(=O)CN(C)C(C)C(=O)NC(=O)NC1CCCCC1 (configuration not stated)	x	-17%	-2%	3%
CCOc1cc(S(=O)(=O)NCc2cccnc2)c(C)cc1C	4%	4%	3%	1%
O=C1CS/C(=N/N=C/c2ccco2)N1Cc1ccc(F)cc1	-5%	2%	25µM*	-33%
O=c1cc(CO)oc(C(Nc2ccccn2)c2cccc(F)c2)c1O (configuration not stated)	u	u	2.8µM*	40µM*
COC(=O)C1=C(C(=O)OC)[C@@H]2N(Cc3ccccc3)c3ccccc3[C@@]23C[C@@H](C(=O)OC)N(C(=O)NCc2ccccc2)C3=C1	-11%	x	x	x
CC(C)c1ccc2[nH]c(O)c(N=NC(=O)c3cccc(S(=O)(=O)N4CCCCC4)c3)c2c1	-5%	-3%	-6%	6.3µM*
Cc1ccc(C2=NOC(=O)/C2=C\C=C\c2ccccc2)cc1	-14%	-12%	u	32µM*
CSc1nnc(-c2ccco2)c(-c2ccco2)n1	3.5µM*	0%	1µM*	-21%
O=C1CNC(=S)N1CCOc1ccccc1	5%	-4%	-2%	16%
Cc1ccc(Nc2sc(C(=O)c3ccccc3)c(N)c2C(=O)NC(C)C)cc1	x	8%	32µM*	x
c1ccc2c(c1)nc1n2C2(N3CCOCC3)CCCC2C1N1CCOCC1 (configuration not stated)	-6%	2%	32µM*	-42%
CC(=O)C1=C(C)OC(N)=C(C#N)C1c1ccco1 (configuration not stated)	u	0%	13µM*	-15%
O=C(O)C1Nc2ccc(Br)cc2C2C=CCC12 (configuration not stated)	-1%	u	0.89µM*	-44%
O=C(c1ccco1)N1CCN(C(=O)C2Cc3ccccc3CN2S(=O)(=O)c2ccc(F)cc2)CC1 (configuration not stated)	10%	-14%	50µM*	26%
O=C(NC(=S)Nc1cc(C(F)(F)F)ccc1N1CCOCC1)c1ccco1	-15%	2%	11µM*	73%
Cc1ccc(SC[C@H](c2ccccc2)N2CCN(CC(C)C)CCC2=O)cc1	7%	7%	32µM*	-9%
COc1ccc(CCNC2=C(Cl)C(=O)N(CCc3ccc(OC)c(OC)c3)C2=O)cc1OC	3%	-6%	-13%	84%
CN(CCC1CCOCC1)C(=O)CC1C(=O)NCCN1Cc1c(F)cccc1Cl (configuration not stated)	3%	u	45µM*	-1%
SMILES	Giardia FBPA inh	AmpC inh detg	Sm TGR block	AmpC no deterg
O=C(/C=C/c1cccs1)Nc1nc(-c2ccccc2)cs1	-12%	-6%	-1%	-27%
Cn1cc([C@@H]2C[C@H]3CN(Cc4cccc(Cl)c4)C(=O)[C@]34CCCN24)c2ccccc21	-6%	-4%	-20%	118%
O=C(Cn1c(=O)n(Cc2ccco2)c(=O)c2c3c(sc21)CCCC3)Nc1ccccc1	-6%	u	50µM*	u
COc1cccc(C2=CC(c3ccccc3)n3ncnc3N2)c1 (configuration not stated)	9%	-1%	14µM*	-4%
O=C(/C=C/c1cccc([N+](=O)[O-])c1)NC(=S)Nc1cccc(NC(=O)c2ccccc2Cl)c1	3%	-20%	8%	-55%
Cc1ccc(NC(=O)/C=C\C(=O)NCC(=O)O)cc1C	8%	u	1.8µM*	-13%
Cc1ccccc1NC(=S)NC(=O)c1cncc(Br)c1	-5%	1%	13µM*	-18%
CCOP(=O)(OCC)C(NC(=O)c1cc([N+](=O)[O-])cc([N+](=O)[O-])c1)C(F)(F)F (configuration not stated)	-7%	1%	13µM*	-6%
CCNC1=C(Cl)C(=O)c2ccccc2C1=O	u	10%	1%	-19%
CS(=O)(=O)c1ccc(C(=O)Nc2cccc(-c3nc4ccccc4[nH]3)c2)cc1	2%	-11%	-3%	-41%
O=c1[nH]c2cc3c(cc2cc1C(c1nnnn1CC1CCCO1)N1CCCCCC1)OCCO3 (configuration not stated)	-20%	1%	32µM*	2%
CCOC(=O)CSC1=NC(=O)/C(=C\c2ccc(Cl)cc2)S1	15%	4%	3.5µM*	-39%
COc1cccc(C(Nc2ccccn2)c2oc(CO)cc(=O)c2O)c1 (configuration not stated)	u	-13%	3.2µM*	-25%
COC(=O)C1=C(C)NC(=O)NC1c1ccc(-c2ccc(F)cc2)o1 (configuration not stated)	0%	0%	14µM*	-19%
Cc1cccc(NS(=O)(=O)c2ccc3c(c2)[C@H]2C=CC[C@H]2[C@@H](c2ccc(F)cc2)N3)c1	x	1%	-4%	x
COc1ccccc1S(=O)(=O)Cc1ccc(C(=O)NC2CC2)o1	x	1%	u	2%
Cc1ccc(/C=C/C(=O)O)cc1S(=O)(=O)N(CCO)CCO	23%	9%	22µM*	-3%
Cc1cc(C)c2cc(C(c3nnnn3CC3CCCO3)N3CCN4CCCC4C3)c(=O)[nH]c2c1 (configuration not stated)	-16%	u	22µM*	57%
O=C(CN1CCN(C2CCCCC2)CC1)c1ccc2cc[nH]c2c1	-18%	-13%	32µM*	-4%
Cc1ccccc1NC(=O)c1ccco1	-2%	-10%	-15%	-9%
NC(=O)C1=C[C@@H](c2ccc(C(F)(F)F)cc2)C[C@@H](OCc2ccc(CO)cc2)O1	-23%	8%	-26%	74%
O=C(N/N=C/c1ccoc1)c1ccc(Br)cc1	4%	1%	5%	-23%
C[C@H](NC(=O)N1CCn2c1nc1ccccc12)C(=O)NCc1ccc(F)cc1	17%	3%	2%	30%
COc1ccc(-c2nnc(NC(=O)c3ccc(F)cc3)o2)cc1	u	u	-5%	22µM*
Cc1cccc(NC(=S)Nc2cccc(C(F)(F)F)c2)n1	5%	-8%	-7%	-35%
CC(C)Cn1nnnc1S(=O)(=O)Cc1cccc(C#N)c1	5%	x	x	x
